Source: PubChem BioAssay
Results filed as inconclusive are left out. Active and inactive are the calls of the source.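 Rule for the calls, unless noted: active = normalized viability below 100% at a tested concentration; inactive = the rest.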

Key:
[1] = growth inhibition of DIPG glioma cells, dose response, cell-based, SU-DIPG-XVII, MIPE5.0, CellTiter-Glo, qHTS (AID 1347060; cut-off not given, nearly all actives have AC50 up to about 26 µM;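 for AC50: cells exposed to compound for 48 hours before viability readout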); details: SU-DIPG-XVII viability, CellTiter-Glo ATP luminescence
[2] = growth inhibition of DIPG glioma cells, dose response, cell-based, SU-DIPG-XIII, MIPE4.0, CellTiter-Glo, qHTS (AID 1347061; cut-off not given, nearly all actives have AC50 up to about 37 µM;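 note: cells exposed to compound for 48 hours before readout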); details: SU-DIPG-XIII viability, CellTiter-Glo ATP luminescence
[3] = growth inhibition of DIPG glioma cells, dose response, cell-based, JHH-DIPG-1, MIPE4.0, CellTiter-Glo, qHTS (AID 1347062; cut-off not given, nearly all actives have AC50 up to about 27 µM;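 for AC50: cells exposed to compound for two days before readout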); details: JHH-DIPG-1 viability, CellTiter-Glo ATP luminescence
[4] = growth inhibition of DIPG glioma cells, dose response, cell-based, SU-DIPG-IV, MIPE4.0, CellTiter-Glo, qHTS (AID 1347063; cut-off not given, nearly all actives have AC50 up to about 30 µM;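 note: compound exposure lasted 48 hours before the viability readout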); details: SU-DIPG-IV viability, CellTiter-Glo ATP luminescence
[5] = growth inhibition of DIPG glioma cells, dose response, cell-based, SU-DIPG-XIII, MIPE5.0, CellTiter-Glo, qHTS (AID 1347064; cut-off not given, nearly all actives have AC50 up to about 23 µM;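 for AC50: cells exposed to compound for 48 hours before the viability read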); details: SU-DIPG-XIII viability, CellTiter-Glo ATP luminescence
[6] = viability loss in pontine glioma line – cell-based, SU-DIPG-XXV, MIPE5.0, CellTiter-Glo, qHTS, dose response (AID 1347065; cut-off not given, nearly all actives have AC50 up to about 26 µM;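 note: cells exposed to compound for 48 hours before ATP readout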); details: CellTiter-Glo ATP luminescence
[7] = SU-DIPG-VI glioma cell viability, MIPE4.0 library, CellTiter-Glo luminescence, qHTS (AID 1347066; cut-off not given, nearly all actives have AC50 up to about 30 µM;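 note: cells exposed to compound for 48 hours before readout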); details: CellTiter-Glo ATP luminescence
[8] = JHH-DIPG-1 glioma cell viability, MIPE5.0 library, CellTiter-Glo luminescence, qHTS (AID 1347067; cut-off not given, nearly all actives have AC50 up to about 26 µM;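 note: cells exposed to compound for 48 hours before readout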); details: JHH-DIPG-1 glioma viability, CellTiter-Glo ATP luminescence
[9] = SU-DIPG-XXV glioma cell viability, MIPE5.0 library, qHTS (AID 1347068; cut-off not given, nearly all actives have IC50 up to about 30 µM;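 for IC50: cells exposed to compound for 48 hours before viability readout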)
[10] = sensitizers of A549 cells to miR-34 induction, primary screen, imaging, A549 dox-inducible miR-34, nuclei and caspase counts (AID 1347080;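 active = compounds whose cell count with miR-34 switched on is under 0.7 times the count with it off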); details: A549 miR-34 inducible, Hoechst nuclei count, 48 h
[11] = survival rescue of mitochondrial mutant cells in low glucose, primary screen, MELAS cybrids, Rieske KO mouse fibroblasts, CellTiter-Glo (AID 1508586;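 active = mean z-score across replicates of 1.96 or higher in either the MELAS or the Rieske mutant cell line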;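 note: z relative to plate mean and SD of compound and empty wells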)
[12] = ovarian cancer cell viability with rucaparib, profiling panel, oncology-focused library, rucaparib conditional (AID 1508598); details: patient-derived ovarian cancer cells, CellTiter-Glo viability, 144 h, stronger effect = lower value
[13] = stronger effect = lower value, cell number ratio, induced over uninduced
[14] = measured here: relative caspase fold change +Dox/-Dox
[15] = measured here: total cells with miR-34 induction, stronger effect = lower value
[16] = measured here: total cells without miR-34 induction
[17] = MELAS cybrid survival, CellTiter-Glo 48 h, stronger effect = higher value
[18] = Rieske KO mouse fibroblast survival, CellTiter-Glo 72 h

Cc1cnc(Nc2ccc(N3CCN(C)CC3)cc2)nc1Nc1cccc(S(=O)(=O)NC(C)(C)C)c1
2300: cell count [10, 15]
0.413: fold change [10, 14]
1880: cell count [10, 16]
inactive: fold change [10, 13] 1.22 | z-score [11, 17] 1.59
active: AC50 [1] 2950 nM | AC50 [2] 5900 nM | AC50 [3] 5900 nM | AC50 [4] 6620 nM | AC50 [5] 2950 nM | AC50 [6] 1860 nM | AC50 [7] 14800 nM | AC50 [8] 2950 nM | IC50 [9] 4680 nM
-3.35: z-score [11, 18]

O=C(c1ccc(C(=O)N2CCC(N3CCCC3)CC2)c(Nc2ccccc2)c1)N1CCC(N2CCCC2)CC1
inactive: outcome [1] | outcome [2] | outcome [3] | outcome [4] | outcome [5] | outcome [6] | outcome [7] | outcome [8] | outcome [9] | fold change [10, 13] 0.897 | z-score [11, 17] -0.111
8920: cell count [10, 16]
-0.294: z-score [11, 18]
8000: cell count [10, 15]
1.63: fold change [10, 14]

COCCn1c2c([n+](Cc3cnccn3)c1C)C(=O)c1ccccc1C2=O
-2.86: z-score [11, 18]
inactive: fold change [10, 13] 1.7 | z-score [11, 17] -0.74 | viability ([12]; at 0.000305 µM, OCI-P5x cells, with rucaparib 20 µM, 100% = cells with rucaparib alone) 116% | viability ([12]; at 0.000305 µM, OCI-P5x cells, without rucaparib) 108% | viability ([12]; at 0.00122 µM, OCI-P5x cells, with rucaparib 20 µM, 100% = cells with rucaparib alone) 128% | viability ([12]; at 0.00488 µM, OCI-P5x cells, with rucaparib 20 µM, 100% = cells with rucaparib alone) 114%
active: AC50 [1] 9.34 nM | AC50 [2] 66.2 nM | AC50 [3] 46.9 nM | AC50 [4] 14.8 nM | AC50 [5] 1.66 nM | AC50 [6] 26.3 nM | AC50 [7] 23.5 nM | AC50 [8] 105 nM | IC50 [9] 29.5 nM | viability ([12]; at 0.000305 µM, OCI-C5x cells, with rucaparib 10 µM, 100% = cells with rucaparib alone) 92.6% | viability ([12]; at 0.000305 µM, OCI-C5x cells, without rucaparib) 88.5% | viability ([12]; at 0.00122 µM, OCI-C5x cells, with rucaparib 10 µM, 100% = cells with rucaparib alone) 88.5% | viability ([12]; at 0.00122 µM, OCI-C5x cells, without rucaparib) 93.8% | viability ([12]; at 0.00122 µM, OCI-P5x cells, without rucaparib) 99.4% | viability ([12]; at 0.00488 µM, OCI-C5x cells, with rucaparib 10 µM, 100% = cells with rucaparib alone) 90.5% | viability ([12]; at 0.00488 µM, OCI-C5x cells, without rucaparib) 91.8% | viability ([12]; at 0.00488 µM, OCI-P5x cells, without rucaparib) 49.6% | viability ([12]; at 0.0195 µM, OCI-C5x cells, with rucaparib 10 µM, 100% = cells with rucaparib alone) 83% | viability ([12]; at 0.0195 µM, OCI-C5x cells, without rucaparib) 14.6% | viability ([12]; at 0.0195 µM, OCI-P5x cells, with rucaparib 20 µM, 100% = cells with rucaparib alone) 61.5% | viability ([12]; at 0.0195 µM, OCI-P5x cells, without rucaparib) 8.64% | viability ([12]; at 0.0781 µM, OCI-C5x cells, with rucaparib 10 µM, 100% = cells with rucaparib alone) 11% | viability ([12]; at 0.0781 µM, OCI-C5x cells, without rucaparib) 3.7% | viability ([12]; at 0.0781 µM, OCI-P5x cells, with rucaparib 20 µM, 100% = cells with rucaparib alone) 18.6% | viability ([12]; at 0.0781 µM, OCI-P5x cells, without rucaparib) 1.55% | viability ([12]; at 0.313 µM, OCI-C5x cells, with rucaparib 10 µM, 100% = cells with rucaparib alone) 3.83% | viability ([12]; at 0.313 µM, OCI-C5x cells, without rucaparib) 2.36% | viability ([12]; at 0.313 µM, OCI-P5x cells, with rucaparib 20 µM, 100% = cells with rucaparib alone) 1.82% | viability ([12]; at 0.313 µM, OCI-P5x cells, without rucaparib) 0.757% | viability ([12]; at 1.25 µM, OCI-C5x cells, with rucaparib 10 µM, 100% = cells with rucaparib alone) 2.25% | viability ([12]; at 1.25 µM, OCI-C5x cells, without rucaparib) 1.76% | viability ([12]; at 1.25 µM, OCI-P5x cells, with rucaparib 20 µM, 100% = cells with rucaparib alone) 1.09% | viability ([12]; at 1.25 µM, OCI-P5x cells, without rucaparib) 0.567% | viability ([12]; at 5 µM, OCI-C5x cells, with rucaparib 10 µM, 100% = cells with rucaparib alone) 0.969% | viability ([12]; at 5 µM, OCI-C5x cells, without rucaparib) 1.42% | viability ([12]; at 5 µM, OCI-P5x cells, with rucaparib 20 µM, 100% = cells with rucaparib alone) 0.522% | viability ([12]; at 5 µM, OCI-P5x cells, without rucaparib) 0.371%
936: cell count [10, 15]
551: cell count [10, 16]
0.996: fold change [10, 14]
